Shown are actives, neighbours in structure and some others; about 19% of the full set was active somewhere.
IL1B secr inh: inflammasome signaling inhibition, IL-1 beta readout. hit rate 4.7% among 360,000. THP-1 LPS/ATP IL-1B secretion, AlphaLISA, 16 h; hits give low values. activity change, % at 57.5 µM. AID 743279; in the data active means activity change below about -50%; inconclusive means mostly about -30% to -49%
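THP-1 cells pretreated 1 hr with compounds (up to 57.5 uM final), then stimulated with LPS (250 ng/mL final) plus ATP (1.25 mM final); secreted IL-1B measured by AlphaLISA after 16 hr, decreased signal indicating inhibition.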
HT1080NT lethal: kills 2HG-producing HT-1080-NT fibrosarcoma cells. AID 686970. HT-1080-NT fibrosarcoma viability, CellTiter-Glo ATP luminescence, 48 h. hit rate 1.6% among 360,000. Potency, µM (highest dose often 46.1 µM), most hits filed as cytotoxic;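 further: NT is the 2HG producing partner of a matched IDH1 knockdown line; nearly all actives have a fitted effect of over 55% in size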
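750 cells/well, RPMI + 5% FBS; 2 h settle, compound pin-transfer, 48 h at 37 degrees C. CellTiter-Glo 10 min RT, luminescence. Normalized to DMSO and media-only wells.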
TDP1 cell noCPT: qHTS for Inhibitors of human tyrosyl-DNA phosphodiesterase 1 (TDP1): qHTS in cells in absence of CPT. DT40 Tdp1-/- hTDP1 cells, no CPT, ATP luminescence, 48 h. Potency, µM (highest dose often 46.2 µM), hits mostly inhibitors. hit rate 15% among 420,000. AID 686978, 2013; further: nearly all actives have a fitted effect of over 55% in size
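Cells were dispensed at 400 per well, compounds added by pin tool, plates incubated ≥48 hr at 37 °C, then CellTiter-Glo added for 30 min at room temperature before luminescence reading. Line: DT40 Tdp1-/- complemented with hTDP1; camptothecin omitted.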
DT40 TDP1 CPT: growth inhibition of DT40 Tdp1-/-;hTDP1 cells with camptothecin (screen for TDP1 inhibitors); chicken DT40 Tdp1-/-;hTDP1 cells + 20 nM CPT, ATP luminescence, 48 h; Potency, µM (doses to about 46.2 µM), hits mostly inhibitors; hit rate 12% among 420,000; AID 686979; further: nearly all actives have a fitted effect of over 55% in size
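Chicken DT40 Tdp1-/- cells complemented with human TDP1, 400 cells/well, exposed to compounds plus 20 nM camptothecin for at least 48 h at 37 C; viability read as ATP content by CellTiter-Glo luminescence.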
HT1080 IDH1KD tx: kills HT-1080 cells with IDH1 knockdown | HT-1080 IDH1 knockdown viability, ATP luminescence, 48 h | Potency, µM (doses to about 46.1 µM), most hits filed as cytotoxic | hit rate 2% among 360,000 | AID 686971
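Knockdown cells (IDH1KD HT-1080) received compounds 2 h after plating at 750 cells/well and were kept 48 h at 37 °C in 5% FBS RPMI. A CellTiter-Glo luminescence read gave % activity for curve fitting.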
Large screens that a line does not name were inactive. Unless noted, the call rests on the fitted dose curve; in most records, active means well fitted curve in the direction sought with a large enough effect; inconclusive means small, poorly fitted or top-dose-only effect, or another doubt; inactive means no such curve, though single readings can be large; an effect the other way counts as inactive or inconclusive.

COc1ccc2[nH]c(=O)c(CN(CC3CCCO3)S(=O)(=O)c3ccccc3)cc2c1 (stereo not drawn)	TDP1 cell noCPT inconclusive, DT40 TDP1 CPT inconclusive
COc1ccc(NC(=O)C2=CC=CN3CCS(=O)(=O)N=C23)c(OC)c1	none
Cc1ccc(N2C(=O)c3oc4ccccc4c(=O)c3C2c2cccc(O)c2)nc1 (stereo not drawn)	TDP1 cell noCPT inconclusive, DT40 TDP1 CPT 21µM
CCOc1ccc(CCN2C(=S)N([C@@H](Cc3ccccc3)CN3CCC[C@@H]3CN3C(=S)NC[C@@H]3CC(C)C)C[C@@H]2Cc2ccccc2)cc1	TDP1 cell noCPT 15µM, DT40 TDP1 CPT inconclusive
CC(C)(C)c1csc(NC(=O)CSc2nc3ccccc3c(=O)[nH]2)n1	TDP1 cell noCPT 23.1µM, DT40 TDP1 CPT 18.4µM
Cc1ccc(-c2ccc(=O)n(CC(=O)NCCc3ccccc3)n2)cc1	none (no result: IL1B secr inh, HT1080NT lethal, HT1080 IDH1KD tx)
CCCC(=O)Nc1nnc(S(=O)(=O)N(C)Cc2ccc(Cl)cc2)s1	none (no result: IL1B secr inh, HT1080NT lethal, HT1080 IDH1KD tx)
O=C(O)/C=C/S(=O)(=O)c1ccc2ccccc2c1	TDP1 cell noCPT inconclusive, DT40 TDP1 CPT inconclusive
CN(C)C(CNC(=O)c1cccc(S(=O)(=O)N2CC3(C)CC2CC(C)(C)C3)c1)c1ccco1 (stereo not drawn)	TDP1 cell noCPT 16µM, DT40 TDP1 CPT inconclusive
Nc1ncnc2c1c(-c1ccc(Oc3ccccc3)cc1)cn2C1CCCC1	HT1080NT lethal 23.1µM, TDP1 cell noCPT 18.4µM, DT40 TDP1 CPT inconclusive, HT1080 IDH1KD tx 20.6µM
CSCCC(NC(=O)COc1ccccc1)C(=O)NCC(C)(C)N1CCOCC1 (stereo not drawn)	none
CCc1noc(C)c1C(=O)OCC(=O)N1CCc2ccccc21	TDP1 cell noCPT 2.3µM
CCOC(=O)N1CCN(C(=O)c2cc3cc(Br)ccc3oc2=O)CC1	DT40 TDP1 CPT inconclusive
CN(Cc1ccccc1)C(=O)COc1ccc(N(C)S(=O)(=O)c2ccc(F)cc2)cc1	TDP1 cell noCPT 15µM, DT40 TDP1 CPT 16µM
CCCC(=O)C1=C(c2ccccc2)C(C#N)(C#N)C(C#N)=C1N	TDP1 cell noCPT 15µM, DT40 TDP1 CPT 18µM
CN(C(=O)Cn1nnc2ccccc2c1=O)C1CCCCC1	none
CCOC(=O)C(C(=O)OCC)C(Nc1cccc(Br)c1)c1ccccc1 (stereo not drawn)	IL1B secr inh -68, HT1080NT lethal inconclusive, TDP1 cell noCPT inconclusive, DT40 TDP1 CPT 15µM, HT1080 IDH1KD tx inconclusive
CCCCN1C(=O)C(CC(=O)NCCc2ccccn2)CC(C(=O)N2CCOCC2)=C1C (stereo not drawn)	none
O=C1CN(C(=O)COC(=O)CCS(=O)(=O)c2ccccc2Cl)c2ccccc2N1	TDP1 cell noCPT inconclusive, DT40 TDP1 CPT 18µM
COc1ccc(Cl)cc1-c1n[nH]c(=S)n1C	none
COCCNC(=O)C1(C)CCCN(Cc2ccc(Cl)c(Cl)c2)C1 (stereo not drawn)	TDP1 cell noCPT 16µM, DT40 TDP1 CPT 21µM
CCc1nn(C(CC)C(=O)NCCc2ccc(OC)cc2OC)c(=O)c2cc3occc3n12 (stereo not drawn)	none
Cc1ccc(NC2=NC(c3ccccc3)n3c(nc(C)cc3=O)N2)c(C)c1 (stereo not drawn)	IL1B secr inh -74
COc1ccc(OCCNC(=O)C2(C)CCN2Cc2ccc3ccccc3c2)cc1 (stereo not drawn)	HT1080NT lethal inconclusive, TDP1 cell noCPT 16µM, DT40 TDP1 CPT 29µM, HT1080 IDH1KD tx inconclusive
CC(=O)c1cccc(NC(=O)N2CCCCCC2)c1	none
CSCC[C@H](NC(=O)[C@H]1CC[C@H](CNC(=O)[C@@H](N)Cc2ccccc2)CC1)C(=O)O	none
Cc1ccc(NC(=O)c2cc(C(C)(C)C)nn2Cc2ccccc2)cc1	IL1B secr inh -81, HT1080NT lethal inconclusive, TDP1 cell noCPT 29µM, DT40 TDP1 CPT inconclusive, HT1080 IDH1KD tx inconclusive
Cc1cccc(C)c1NC(=O)C(c1cccc2ccccc12)n1c(=O)c(-c2cc3ccccc3[nH]2)nc2ccccc21 (stereo not drawn)	TDP1 cell noCPT 9.2µM, DT40 TDP1 CPT 13µM
Cc1ccccc1C(=O)NC(C)c1nnc2n1CCN(Cc1ccccc1F)CC2 (stereo not drawn)	none (no result: IL1B secr inh, HT1080NT lethal, HT1080 IDH1KD tx)
